Laboratory results: PubChem BioAssay (NCATS)
Where “and” joins values, the source holds several entries; their conditions need not be identical. Equal entries are not always repeated. Records with an inconclusive call do not appear. A call without a number means that no potency is given here. Values without a mark were called inactive. Calls of active or inactive are those of the source. The call rests on the fitted dose curve; in most records, active means well fitted curve in the direction sought with a large enough effect; inconclusive means small, poorly fitted or top-dose-only effect, or another doubt; inactive means no such curve, though single readings can be large; an effect the other way counts as inactive or inconclusive.

Assays:
[1] = molecular target: Cellular tumor antigen p53 (Homo sapiens) (UniProt P04637); assay: Primary qHTS for small molecule compounds that upregulate eGFP-tagged delta133p53alpha (in N-terminal) cells. (AID 2060322); conditions: NCI-H358 eGFP-delta133p53alpha fluorescence, 24 h; activation: hits give high values; further: nearly all actives have a fitted effect of over 75% in size; further: potency means the concentration at half of the fitted maximal effect; on activation: series mostly up to about 56 µM
In short: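 NCI-H358 cells pre-induced 24 h with 10 ng/ml doxycycline to express N-terminal eGFP-delta133p53alpha, then dosed 24 h at 37C without doxycycline; fixed, Hoechst-stained, GFP intensity by laser scanning cytometry, normalized to DMSO (0%) and 57.5 uM 5-azacytidine (100%).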

[2] = molecular target: Aldehyde dehydrogenase, mitochondrial (Homo sapiens) (UniProt P05091); assay: qHTS for Inhibitors of the Aldehyde Dehydrogenase Family (ALDH2) Primary screen (AID 2061308); further: nearly all actives have a fitted effect of over 55% in size
[3] = molecular target: Retinaldehyde dehydrogenase 3 (Homo sapiens) (UniProt P47895); assay: qHTS for Inhibitors of the Aldehyde Dehydrogenase Family (ALDH1A3) Validation screen (AID 2061312); further: nearly all actives have a fitted effect of over 45% in size
[4] = molecular target: Retinaldehyde dehydrogenase 3 (Homo sapiens) (UniProt P47895); assay: qHTS for Inhibitors of the Aldehyde Dehydrogenase Family (ALDH1A3) Primary screen (AID 2061315)
[5] = BET inhibitor-based combinations targeting novel dependencies in MECOM-rearranged (r) AML: SET-2 cell line (AID 2202231); conditions: SET-2 AML cells viability, CellTiter-Glo luminescence, 48 h; viability: hits give low values, concentration not given here; further: nearly all actives have a fitted effect of over 35% in size; further: potency means the concentration at half of the fitted maximal effect
In short: (§1)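 Cells were plated at 500 per well and exposed to an 11-point dose series of each drug for 48 hr. Viability was measured by CellTiter-Glo luminescence, normalized to DMSO and empty-well controls, and summarized as AUC and per-cell-line Z-AUC.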

[6] = BET inhibitor-based combinations targeting novel dependencies in MECOM-rearranged (r) AML: OCI-AML3 cell line (AID 2202232); conditions: Potency: OCI-AML3 viability; further: nearly all actives have a fitted effect of over 35% in size; further: potency means the concentration at half of the fitted maximal effect
In short: as §1

[7] = BET inhibitor-based combinations targeting novel dependencies in MECOM-rearranged (r) AML: MV-4-11 cell line (AID 2202233); further: nearly all actives have a fitted effect of over 45% in size; further: potency means the concentration at half of the fitted maximal effect
In short: (§2)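 Activity is given as area under the curve and as Z-AUC, mean-centred within each cell line. It comes from 11-point dose curves normalized to DMSO and empty wells. CellTiter-Glo luminescence was read after 48 hr drug exposure of 500 cells/well.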

[8] = BET inhibitor-based combinations targeting novel dependencies in MECOM-rearranged (r) AML: HNT-34 cell line (AID 2202234); further: nearly all actives have a fitted effect of over 35% in size
In short: as §2

[9] = BET inhibitor-based combinations targeting novel dependencies in MECOM-rearranged (r) AML: UCSD-AML1 cell line (AID 2202235); further: nearly all actives have a fitted effect of over 40% in size; further: potency means the concentration at half of the fitted maximal effect
In short: as §2

[10] = BET inhibitor-based combinations targeting novel dependencies in MECOM-rearranged (r) AML: AML-191 cell line (AID 2202236; further: nearly all actives have a fitted effect of over 35% in size)
In short: as §1

[11] = BET inhibitor-based combinations targeting novel dependencies in MECOM-rearranged (r) AML: AML-194 cell line (AID 2202237; further: nearly all actives have a fitted effect of over 40% in size)
In short: as §1

Chain of Cellular tumor antigen p53 (Homo sapiens) (P04637 whole entry, looked up): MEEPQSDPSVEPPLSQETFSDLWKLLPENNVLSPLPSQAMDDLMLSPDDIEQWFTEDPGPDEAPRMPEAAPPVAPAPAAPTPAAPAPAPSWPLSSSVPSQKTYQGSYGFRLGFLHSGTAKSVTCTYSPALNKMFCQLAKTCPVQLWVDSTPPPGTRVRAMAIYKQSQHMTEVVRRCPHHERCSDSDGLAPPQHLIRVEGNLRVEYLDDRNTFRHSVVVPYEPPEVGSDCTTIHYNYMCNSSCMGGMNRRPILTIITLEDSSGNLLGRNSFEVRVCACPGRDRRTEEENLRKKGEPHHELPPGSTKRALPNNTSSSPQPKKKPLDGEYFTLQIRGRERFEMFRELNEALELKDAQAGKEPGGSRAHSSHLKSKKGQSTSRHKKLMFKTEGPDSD

In the case of `Cc1ccccc1-n1c(Cn2ncc3c(N)ncnc32)nc2cccc(C)c2c1=O`, the activation [1] is reported as 66.5% and 6.21%, the Potency [2] is reported as “inactive” and the Potency [3] is reported as “inactive”. For the same compound, the Potency [4] was “inactive”, the viability [5] was 112% and the Potency [6] was “inactive”. For the same compound, the Potency [7] was 8330 nM (active), the Potency [8] was “inactive” and the Potency [9] was “inactive”. For the same compound, the Potency [10] was “inactive” and the Potency [11] was “inactive”.
In the case of `Cc1ccc(-n2nccn2)c(C(=O)N2CCN(c3nc4cc(Cl)ccc4o3)CCC2C)c1` (stereo unspecified), the activation [1] is reported as -12.4%, the Potency [2] is reported as “inactive” and the Potency [3] is reported as “inactive”. For the same compound, the Potency [4] was “inactive”.
With `Cc1sc2c(c1C)C(c1ccc(Cl)cc1)=NC(CC(=O)Nc1ccc(O)cc1)c1nnc(C)n1-2` (stereo unspecified) the activation [1] was -21.2%, the Potency [2] was “inactive” and the Potency [3] was “inactive”. The Potency [4] was “inactive”, the Potency [5] was 1320 nM (active) and the Potency [6] was 263 nM (active). For the same compound, the Potency [7] was 296 nM (active).
In the case of `CN1C(=O)[C@@H](Cc2c[nH]c3ccccc23)N=C(c2ccccc2F)c2ccccc21`, the activation [1] is reported as 15.8%, the Potency [2] is reported as “inactive” and the Potency [3] is reported as “inactive”. The Potency [4] was “inactive”.
With `CC(=O)NCCCOc1ccc(C(=O)N2CCC(N3C(=O)CCc4ccccc43)CC2)cc1` the activation [1] was -10.5%, the Potency [2] was “inactive” and the Potency [3] was “inactive”. For the same compound, the Potency [4] was “inactive”.
For `CN(C)c1cc2c(cc1Sc1nc3c(N)nccc3n1CCNCC(C)(C)C)OCO2`, the activation [1] was 5.25%, the Potency [2] was “inactive” and the Potency [3] was “inactive”. For the same compound, the Potency [4] was “inactive”, the Potency [6] was 1180 nM (active) and the Potency [7] was 662 nM (active). For the same compound, the Potency [9] was 1320 nM (active).
With `CC(C)N(CCNC(=O)CN1CCCC1=O)C(C)C` the activation [1] was -9.94% and -3.34%, the Potency [2] was “inactive” and the Potency [3] was “inactive”. The Potency [4] was “inactive”.
With `CN[C@H]1[C@H](O)[C@H](O[C@@H]2[C@@H](O)[C@H](O[C@H]3O[C@H]([C@H](C)O)[C@@H](O)[C@H](O)[C@H]3N)[C@@H](N)C[C@H]2N)OC[C@@]1(C)O` the activation [1] was -4.3%, the Potency [2] was “inactive” and the Potency [3] was “inactive”. For the same compound, the Potency [4] was “inactive”.
In the case of `CCc1c(C(=O)C(N)=O)c2c(OCC(=O)O)cccc2n1Cc1ccccc1`, the activation [1] is reported as -24.6% and -2.39%, the Potency [2] is reported as “inactive” and the Potency [3] is reported as “inactive”. The Potency [4] was “inactive”, the viability [5] was 113% and the Potency [6] was “inactive”. The Potency [7] was “inactive”, the Potency [9] was “inactive” and the Potency [10] was “inactive”.
In the case of `CN=C(NS(=O)(=O)c1ccc(Cl)cc1)N1C[C@H](c2ccccc2)C(c2ccc(Cl)cc2)=N1`, the activation [1] is reported as 1.91%, the Potency [2] is reported as “inactive” and the Potency [3] is reported as “inactive”. The Potency [4] was “inactive”.
With `CC(N)Cc1c[nH]c2ccccc12` (stereo unspecified) the activation [1] was 12.4%, the Potency [2] was “inactive” and the Potency [3] was “inactive”. The Potency [4] was “inactive”.
With `Cc1cccc(NC(=O)N[C@@H]2N=C(c3ccccc3)c3ccccc3N(C)C2=O)c1` the activation [1] was -11%, the Potency [2] was “inactive” and the Potency [3] was “inactive”. For the same compound, the Potency [4] was “inactive”.
In the case of `CC[C@H](O)[C@@H](C)[C@H]1O[C@@H]1C[C@H](C)/C=C/C=C(\C)[C@H]1OC(=O)C[C@H](O)CC[C@@](C)(O)[C@@H](OC(C)=O)/C=C/[C@@H]1C`, the Potency [1] is reported as 67.5 nM (active), the Potency [2] is reported as “inactive” and the Potency [3] is reported as “inactive”. The Potency [4] was “inactive”.
For `CN1C2CCC1CC(OC(=O)N1Cc3ccccc3NC1=O)C2` (stereo unspecified), the activation [1] was 1.43%, the Potency [2] was “inactive” and the Potency [3] was “inactive”. The Potency [4] was “inactive”.
In the case of `CCCN(CCC)CCc1ccc(OC)c(OCCc2ccccc2)c1`, the activation [1] is reported as -1%, the Potency [2] is reported as “inactive” and the Potency [4] is reported as “inactive”.
For `O=C1N[C@@H](Cc2ccccc2)CN2CCCC[C@@H]12`, the activation [1] was -9.16%, the Potency [2] was “inactive” and the Potency [4] was “inactive”.
With `CC[C@@H](C)[C@H]1C(=O)O[C@H](C(C)C)C(=O)N(C)[C@@H](C(C)C)C(=O)O[C@H](C(C)C)C(=O)N(C)[C@@H](C(C)C)C(=O)O[C@H](C(C)C)C(=O)N1C` the activation [1] was -17.6%, the Potency [2] was “inactive” and the Potency [4] was “inactive”.
With `OCc1nnc2n1-c1ccc(Cl)cc1C(c1ccccc1Cl)=NC2` the activation [1] was -3.67%, the Potency [2] was “inactive” and the Potency [4] was “inactive”.
In the case of `CC(C)=C1CC[C@]23CO[C@H](C2)[C@@](O)(C(=O)O)CCC13` (stereo partly specified), the activation [1] is reported as -4.58%, the Potency [2] is reported as “inactive” and the Potency [4] is reported as “inactive”.
For `C=C[C@H]1CN2CC[C@H]1C[C@@H]2[C@@H](O)c1ccnc2ccccc12`, the activation [1] was 3.57%, the Potency [2] was “inactive” and the Potency [4] was “inactive”.
For `O=C1C[C@@H]2OCC=C3CN4CC[C@]56c7ccccc7N1[C@H]5[C@H]2[C@H]3C[C@H]46`, the activation [1] was -3.57%, the Potency [2] was “inactive” and the Potency [4] was “inactive”.
In the case of `C=C(CO)C(=O)O[C@H]1C/C(C)=C/CC/C(CO)=C/[C@H]2OC(=O)C(=C)[C@H]12`, the activation [1] is reported as -16.8%, the Potency [2] is reported as “inactive” and the Potency [4] is reported as “inactive”.
For `Clc1ccc([C@]23CNC[C@H]2C3)cc1Cl`, the activation [1] was -21.7%, the Potency [2] was “inactive” and the Potency [4] was “inactive”.
